Assay outcomes as filed in PubChem.
The list is not random: actives were taken first. Their share in the collection is about 0.54%.
CatL inh: inhibitors of human cathepsin L, biochemical. purified cathepsin L, fluorogenic substrate, fluorescence. inhibition, %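 (tested at 10 µM)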. 58,000 compounds, 0.17% hits. AID 460, 2006; in the data active = inhibition above about 45%;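 note: 0% = enzyme with no compound and 100% = no enzyme blank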
Target sequence (P07711 114-288 limits assumed): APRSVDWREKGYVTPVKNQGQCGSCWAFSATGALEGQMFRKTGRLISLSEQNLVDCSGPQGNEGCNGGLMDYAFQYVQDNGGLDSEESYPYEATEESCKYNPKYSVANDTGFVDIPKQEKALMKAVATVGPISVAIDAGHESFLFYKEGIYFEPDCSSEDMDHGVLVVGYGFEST
Target sequence (P07711 292-333 limits assumed): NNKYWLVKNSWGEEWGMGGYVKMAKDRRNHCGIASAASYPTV
CatB inh: human cathepsin B inhibitors, primary screen, biochemical, fluorogenic substrate; purified cathepsin B, fluorescence; inhibition, %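 (tested at 10 µM)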; 63,000 compounds, 0.1% hits; in the data active = inhibition above about 21%;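 note: 0% = enzyme with no compound and 100% = no enzyme blank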
Cathepsin G inh: human cathepsin G inhibitors, primary screen, biochemical, pooled compound mixtures, AMC fluorescence | P08311 | purified enzyme, AMC-tetrapeptide fluorescence | inhibition, % at 5 µM (by protocol) | 62,000 compounds, 0.2% hits | AID 581, 2007;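 active = inhibition above 20% in each of the two mixture wells holding the compound; inactive = inhibition of 20% or less in either well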;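 note: 0% = enzyme control without mixture and 100% = blank lacking enzyme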
CatS inh: inhibitors of human cathepsin S, biochemical, compound mixtures; P25774; recombinant cathepsin S, AMC dipeptide fluorescence, pooled mixtures; inhibition, %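 (tested at 5 µM per compound within 10-compound mixtures)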; 62,000 compounds, 0.06% hits; in the data active = inhibition above about 32%, passing the limit was not always enough;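 note: 0% = enzyme without compound and 100% = blank without enzyme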
Target sequence (P25774 115-331 limits assumed): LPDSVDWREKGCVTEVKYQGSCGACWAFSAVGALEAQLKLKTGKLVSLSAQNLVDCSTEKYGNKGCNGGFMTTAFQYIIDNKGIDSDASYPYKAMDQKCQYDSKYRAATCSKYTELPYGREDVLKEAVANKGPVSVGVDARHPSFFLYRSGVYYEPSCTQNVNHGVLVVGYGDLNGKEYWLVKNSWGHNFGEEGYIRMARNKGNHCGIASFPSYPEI
CatB mixtures: cathepsin B inhibitors from pooled compounds, primary screen, biochemical, compound mixtures, AMC fluorescence. Purified cathepsin B, AMC dipeptide fluorescence. inhibition, %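 (ten-compound pools at 5 µM per compound and 50 µM total)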. 62,000 compounds, 0.06% hits; in the data active = inhibition above about 22%, passing the limit was not always enough;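 note: 0% = enzyme without compound and 100% = no enzyme blank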
C1s block: complement C1s protease inhibitors, primary screen, biochemical, 10-compound mixtures | purified C1s, fluorogenic AMC substrate, pooled mixtures | mean inhibition % of two 10-compound mixtures (stronger effect = higher value), % at 5 µM (by protocol) | 62,000 compounds, 0.16% hits;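 active = inhibition above 20% in each of the two 10-compound mixture wells holding the compound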;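 note: 0% = enzyme wells lacking compound mixture and 100% = no-enzyme blank wells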
* = called active by the depositor; . = not tested or not shown.

SMILES	CatL inh	CatB inh	Cathepsin G inh	CatS inh	CatB mixtures	C1s block
O=C(O)CSc1ccccn1	-2	9	-22	-6	-3	-44
CCCCn1c(-c2cc(Cl)ccc2OC)n[nH]c1=S	9	2	10	21	4	43*
O=C(c1ccco1)N1CCN(S(=O)(=O)c2ccc(S(=O)(=O)NC3CCCCC3)cc2)CC1	-1	1	9	0	3	71*
O=C(CN1CCc2ccccc2C1)c1cccs1	5	-1	0	7	2	4
Cn1c(=O)c2c(-c3ccccc3)n(Cc3cccnc3)cc2n(C)c1=O	11	-1	14	-4	3	18
CCOC(=O)c1sc(C)c2c1NC(C)(c1cccs1)NC2=O (stereo unspecified)	-3	7	-8	5	2	-12
CCCCOc1ccc(C2C3CN(C(=O)OCC)CC=C3C(C#N)=C(N)C2(C#N)C#N)cc1OC (stereo unspecified)	60*	2	13	11	7	10
CN(C)CCNC(=O)c1cc2c(=O)n(C)c3ccccc3c2n1C	17	2	7	82*	2	1
COc1ccccc1-c1cc(C(=O)NC(C)C)no1	-8	1	13	-3	5	7
CCOC(=O)N1CCC(NC(=O)C2CCCCN2S(=O)(=O)c2ccc(F)cc2)CC1 (stereo unspecified)	104*	-3	-8	-2	-6	11
O=C(c1noc2c1CCc1ccccc1-2)N1CCOCC1	-1	-3	37*	9	0	-12
Cc1ccc(S(=O)(=O)NC(CC(=O)N2CCc3ccccc32)c2ccco2)cc1 (stereo unspecified)	26	1	12	10	6	13
CC(C)(C)c1cc(C(=O)NCc2ccccc2)ccn1	-1	-1	15	-1	4	22*
Cc1ccc(S(=O)(=O)n2nc(OC(=O)c3cccs3)cc2N)cc1	-7	64*	33*	4	47*	29*
O=C(CSc1nnc(-c2ccccc2)n1Cc1ccccc1)N1CCOCC1	-1	5	8	0	4	3
NS(=O)(=O)c1cc2c(cc1Cl)NC(C1C[C@H]3C=C[C@@H]1C3)NS2(=O)=O (stereo partly specified)	14	.	-12	-2	3	31
Cc1ccc(C)c(C(=O)n2cnnc2N)c1	-18	-3	-6	-34	-18	-44
CSc1nc(N2CCN(CCO)CC2)c2sc3nc(-c4ccco4)c4c(c3c2n1)CCC4	72*	0	-4	-1	-5	-1
O=C(c1cncc(Br)c1)N1CCN(c2ccc(N3CCOCC3)nn2)CC1	14	52*	2	11	1	1
CCOC(=O)c1ccc(N=Cc2nc3ccccc3n2C)cc1	10	2	9	7	0	-6
CCC(=O)Oc1oc(-c2ccccc2)nc1C=Nc1ccccc1OC	5	26*	.	.	.	.
COc1ccccc1Nc1nc(-c2cccs2)cs1	11	2	10	24	5	58*
COc1ccc2c(C)nc(Nc3nc(C)cc(C)n3)nc2c1	61*	4	3	1	-2	-10
CCCCCn1c2nc3ccccc3nc2c2c(=O)n(CC3CCCO3)c(C)nc21 (stereo unspecified)	-22	4	3	-2	-2	-7
CCOC(=O)c1nc(-c2ccccc2)oc1N(C)C	-127	-2	-2	-9	-7	-15
SMILES	CatL inh	CatB inh	Cathepsin G inh	CatS inh	CatB mixtures	C1s block
CC(=O)Nc1ccc(S(=O)(=O)/N=C2\SCCN2S(=O)(=O)c2ccc(NC(C)=O)cc2)cc1	79*	2	10	0	6	13
O=C(O)c1ccccc1C(=O)NCc1ccccc1	-5	-5	0	11	-1	-5
O=C(c1ccc2c(c1)OCO2)N(c1ccc(Cl)cc1)C1C=CS(=O)(=O)C1 (stereo unspecified)	3	3	-1	-4	-2	-35
CCOC(=O)CNS(=O)(=O)c1cc(-c2n[nH]c(=O)c3ccccc23)ccc1C	7	23*	.	.	.	.
COc1ccc(S(=O)(=O)N2CCCN(CC(=O)Nc3ccc4c(c3)OCO4)CC2)cc1	2	8	-4	18	7	-9
O=c1cc(CSc2ccccn2)[nH]c(=O)[nH]1	12	2	1	41*	6	-7
Cn1c(=O)n(C)c2cc(S(=O)(=O)N3CCOCC3)ccc21	10	6	7	13	6	11
COC(=O)C1=C(C)NC(=O)CC1c1cccc(Cl)c1Cl (stereo unspecified)	.	6	9	2	2	5
COc1ccc(CCNC(=O)C2CCN(S(=O)(=O)c3cc(OC)ccc3OC)CC2)cc1	46*	2	11	20	9	7
O=C(CN1CCN(c2ncccn2)CC1)NCCC1=CCCCC1	-4	3	9	-4	3	-1
O=C(CCn1c(=S)[nH]c2cc3c(cc2c1=O)OCO3)NCCN1CCCC1	14	2	20	-1	0	16
Cc1nc2sc(C(c3ccc(Cl)cc3)N3CCN(c4ccccc4F)CC3)c(O)n2n1 (stereo unspecified)	24	6	14	13	3	-15
Cc1nnc2ccc(N3CCN(c4ccccn4)CC3)nn12	.	51*	-2	10	6	3
CCCCN(C)C(=O)c1oc2ccc(S(=O)(=O)N3CCCCCC3)cc2c1C	19	2	-8	-8	-2	-15
COc1ccc(-n2c(=O)c3ccccc3n(CC(=O)NC3CCCC3)c2=O)cc1	0	8	-2	11	4	-8
CCN(CC)CCNC(=O)c1cc2c(=O)n(C)c3ccccc3c2n1C	23	8	-6	48*	-2	-9
O=C(C1CCN(c2nnc(N3CCCC3=O)s2)CC1)N1CCN(Cc2ccc3c(c2)OCO3)CC1	47*	-5	-3	11	4	2
COc1ccc2nc(CC(C)(C)CC(=O)O)c[n+]([O-])c2c1	-12	23*	0	-15	6	1
O=c1nc2n(c3sc4c(c13)CCC4)Cc1ccccc1-2	1	-4	1	6	-2	-11
Cc1noc(C)c1COc1ccc(C(=O)OCc2nnc(-c3ccc(Cl)cc3)o2)cc1	3	1	9	-12	2	11
Cc1ccc2cc(CCNC(=O)c3ccc(Br)o3)c(=O)[nH]c2c1	21	2	15	5	4	-10
C=CCn1c(N(C)C)nc2c1c(=O)[nH]c(=O)n2C	-11	-1	10	8	4	8
